Measurements reported in PubChem BioAssay (EPA / NIEHS).
Calls of active or inactive are those of the source. The calls were made as follows: active = hit-call score of the fitted dose curve at least 0.9, where 1 is the maximum; inactive = score below 0.9.

Experiments:
[1] = APR_HepG2_CellCycleArrest_24hr: Apredica 24-hour HepG2 Assay for Cell Cycle Arrest (AID 2282905); conditions: imaging, actives raise or lower the signal;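 also: cell cycle arrest scored as ratio of 2N to 4N nuclear DNA content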
Summary of the method: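 Compounds at 0.39–200 uM (0.5% DMSO) for 24 h, then fixed and Hoechst 33342 stained. Cell-cycle analysis of nuclear DNA content by high-content imaging, fitted bidirectionally versus DMSO.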

[2] = APR_HepG2_NuclearSize_24hr: Apredica 24-hour HepG2 Assay for Nuclear Size (AID 2282907); conditions: high-content imaging, actives raise or lower the signal
Summary of the method: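 HepG2 cells exposed 24 h to compounds at 0.39–200 uM (0.5% DMSO), fixed, Hoechst 33342 stained and imaged at 20x; nuclear diameter measured by automated image analysis, fitted bidirectionally against DMSO controls.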

[3] = APR_HepG2_CellLoss_24hr: Apredica 24-hour HepG2 Assay for Cell Loss (AID 2282908); conditions: high-content imaging;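 as to AC50: fit in both directions so a hit may be cell loss or gain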
Summary of the method: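 HepG2 cells exposed 24 hr to 0.39–200 uM compound in duplicate at 0.5% v/v final DMSO. Cells fixed in 3.7% formaldehyde and Hoechst 33342-stained. Cell number came from nuclear imaging at 20x. Bidirectional fit versus DMSO.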

[4] = APR_HepG2_MitoticArrest_24hr: Apredica 24-hour HepG2 Assay for Mitotic Arrest (AID 2282910); conditions: high-content imaging, actives raise or lower the signal
Summary of the method: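 HepG2 cells, 24 h exposure at 0.39-200 uM (10 concentrations, duplicate, 0.5% DMSO). Fixed, stained for phospho-histone H3 with Hoechst; imaged by high-content microscopy, bidirectional fit versus DMSO.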

[5] = APR_HepG2_MitoMembPot_24hr: Apredica 24-hour HepG2 Assay for Mitochondrial Membrane Potential (AID 2282911); conditions: imaging, actives raise or lower the signal
Summary of the method: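 Mitochondrial membrane potential imaged via MitoTracker Red CMXRos (250 nM, 30 min pre-fixation) in fixed HepG2 cells with Hoechst nuclear identification. Ten concentrations 0.39–200 uM, 24 h treatment, 0.5% DMSO; CCCP as positive control.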

[6] = APR_HepG2_MitoMass_24hr: Apredica 24-hour HepG2 Assay for Mitochondrial Mass (AID 2282912); conditions: high-content imaging, actives raise or lower the signal
Summary of the method: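 HepG2 cells exposed 24 hr to 0.39–200 uM compound, 0.5% v/v DMSO, in duplicate. Stained before fixation with 250 nM MitoTracker Red CMXRos for 30 min, then imaged at 20x with Hoechst nuclei. Fitted in both directions against DMSO.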

[7] = APR_HepG2_p53Act_24hr: Apredica 24-hour HepG2 Assay for p53 Activation (AID 2282913); conditions: high-content imaging, actives raise or lower the signal;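 also: p53 protein immunofluorescence averaged per cell in HepG2 with Hoechst nuclei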
Summary of the method: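 Fluorescence imaging of formaldehyde-fixed HepG2 cells labelled for p53 and with Hoechst, 24 h after dosing (0.39–200 uM, duplicate wells, 0.5% v/v DMSO). Signal fitted in both directions relative to DMSO.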

[8] = APR_HepG2_CellCycleArrest_72hr: Apredica 72-hour HepG2 Assay for Cell Cycle Arrest (AID 2282914); conditions: high-content imaging, actives raise or lower the signal
Summary of the method: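 Read-out: nuclear DNA content from Hoechst 33342 high-content imaging (20x, six fields/well) after 3.7% formaldehyde fixation, fitted bidirectionally against DMSO. Treatment was 72 h in HepG2, ten concentrations 0.39–200 uM, duplicate, 0.5% DMSO.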

[9] = APR_HepG2_CellLoss_72hr: Apredica 72-hour HepG2 Assay for Cell Loss (AID 2282915); conditions: high-content imaging
Summary of the method: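 HepG2 cells exposed 72 h to compound at 0.39–200 uM (10 concentrations, duplicate) in 0.5% DMSO. Fixed with 3.7% formaldehyde and Hoechst 33342-stained. Imaged at 20x; nuclear count gives cell number, fitted bidirectionally versus DMSO.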

[10] = APR_HepG2_MitoticArrest_72hr: Apredica 72-hour HepG2 Assay for Mitotic Arrest (AID 2282918); conditions: high-content imaging, actives raise or lower the signal
Summary of the method: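 High-content imaging of fixed human HepG2 cells after 72 h compound exposure (0.39–200 uM, duplicates, 0.5% DMSO); mitotic arrest scored from phospho-histone H3 and nuclear Hoechst staining relative to DMSO.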

[11] = APR_HepG2_MicrotubuleCSK_72hr: Apredica 72-hour HepG2 Assay for Microtubule CSK Stabilty (AID 2282919); conditions: HepG2 microtubule cytoskeleton, high-content imaging, actives raise or lower the signal
Summary of the method: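 HepG2 cells were exposed 72 hr to compound at 0.39–200 uM in duplicate (0.5% DMSO final), then fixed and permeabilized. Alpha-tubulin immunofluorescence was imaged by high-content microscopy, with bidirectional fitting against DMSO and taxol as positive control.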

[12] = APR_HepG2_P-H2AX_24hr: Apredica 24-hour HepG2 Assay for H2AX Phosphorylation (AID 2282920); conditions: high-content imaging, actives raise or lower the signal
Summary of the method: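 High-content imaging of phospho-histone H2A.x immunofluorescence, nuclei counterstained with Hoechst 33342, in fixed HepG2 cells. Compounds ran 0.39–200 uM in duplicate for 24 h, final DMSO 0.5%. Signal change fitted both directions against DMSO.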

[13] = APR_HepG2_StressKinase_24hr: Apredica 24-hour HepG2 Assay for Stress Kinase (AID 2282922); conditions: HepG2 stress kinase (phospho-c-Jun) imaging, actives raise or lower the signal
Summary of the method: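 HepG2 cells exposed 24 h to 0.39–200 uM compound in duplicate (0.5% v/v DMSO final). Cells fixed in 3.7% formaldehyde, permeabilized and immunostained for phospho-c-Jun; read by high-content fluorescence imaging, fitted bidirectionally against DMSO.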

[14] = APR_HepG2_p53Act_72hr: Apredica 72-hour HepG2 Assay for p53 Activation (AID 2282923); conditions: high-content imaging, actives raise or lower the signal;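 also: average cellular p53 protein immunofluorescence intensity in HepG2 cells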
Summary of the method: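 HepG2 cells exposed 72 h to 0.39–200 uM in 0.5% DMSO, duplicates. Fixed, permeabilized cells immunostained for p53 (Cy5) with Hoechst; imaged at 20x, fluorescence analyzed bidirectionally against DMSO.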

[15] = APR_HepG2_NuclearSize_72hr: Apredica 72-hour HepG2 Assay for Nuclear Size (AID 2282925); conditions: high-content imaging, actives raise or lower the signal
Summary of the method: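 HepG2 cells dosed 72 h at 0.39–200 uM (10 concentrations, duplicate) in 0.5% v/v DMSO final. Fixed, Hoechst 33342-stained nuclei imaged; nuclear diameter measured by automated image analysis. Bidirectional fit versus DMSO.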

[16] = APR_HepG2_StressKinase_72hr: Apredica 72-hour HepG2 Assay for Stress Kinase (AID 2282921); conditions: HepG2 stress kinase (phospho-c-Jun) imaging, actives raise or lower the signal
Summary of the method: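 HepG2 cells treated 72 hr with 0.39–200 uM compound, 0.5% v/v DMSO, duplicate wells. After formaldehyde fixation and Triton permeabilization, stained with anti-phospho-c-Jun (1:500) and Cy3 secondary, imaged at 20x. Fitted in both directions against DMSO.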

[17] = APR_HepG2_P-H2AX_72hr: Apredica 72-hour HepG2 Assay for H2AX Phosphorylation (AID 2282916); conditions: imaging, actives raise or lower the signal;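 also: phospho-histone H2A.x immunostain intensity per cell marking DNA damage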
Summary of the method: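 HepG2 cells treated 72 h at 0.39–200 uM, 0.5% DMSO final, duplicates. Formaldehyde-fixed, Triton-permeabilised, immunostained for phospho-H2A.x with Hoechst; fluorescence imaged at 20x, bidirectional fit versus DMSO.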

[18] = APR_HepG2_MitoMass_72hr: Apredica 72-hour HepG2 Assay for Mitochondrial Mass (AID 2282924); conditions: high-content imaging, actives raise or lower the signal;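 also: MitoTracker Red CMXRos stain intensity per cell imaged as mitochondrial mass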
Summary of the method: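 HepG2 cells dosed 72 hr at 0.39–200 uM (0.5% DMSO), in duplicate. MitoTracker Red CMXRos 250 nM loaded 30 min before formaldehyde fixation; high-content fluorescence imaging, bidirectional fit versus DMSO.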

[19] = APR_HepG2_MitoMembPot_72hr: Apredica 72-hour HepG2 Assay for Mitochondrial Membrane Potential (AID 2282917); conditions: imaging, actives raise or lower the signal
Summary of the method: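 HepG2 cells dosed 72 hr with compound at 0.39–200 uM in duplicate, 0.5% v/v DMSO final. Mitochondria stained with 250 nM MitoTracker Red CMXRos for 30 min before formaldehyde fixation, imaged by high-content fluorescence; bidirectional fit versus DMSO.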

Measured: AC50

CN(C)c1ccc(Cc2ccc(N(C)C)cc2)cc1
active: [5] 55.9 µM | [8] 50.8 µM | [9] 45.2 µM | [10] 30.7 µM | [11] 37.4 µM
not listed: [16] | [17] | [18] | [19]
inactive: all other assays above

COC(=O)CC(=O)OC
not listed: [17] | [18] | [19]
inactive: all other assays above

O=C(CCCCCCCCc1cccnc1)N1CCC(C=C(c2ccccc2)c2ccccc2)CC1
not listed: [19]
inactive: all other assays above

O=C(O)c1cc(N=Nc2ccc(S(=O)(=O)Nc3ccccn3)cc2)ccc1O
active: [5] 95.9 µM | [19] 88.8 µM
not listed: [17] | [18]
inactive: all other assays above

COCCOc1cc2cc(C(=O)NC3CCN(C(C)C)CC3)n(CC(=O)Nc3ccc(Cl)cn3)c2cn1
active: [3] 74 µM | [4] 89.4 µM | [6] 93.1 µM | [9] 93.1 µM | [10] 63.2 µM | [11] 83.7 µM | [12] 94.3 µM
not listed: [17] | [19]
inactive: all other assays above

Clc1nc(Cl)c(Cl)c(Cl)c1Cl
inactive: [2] | [5] | [11]
active: [1] 40 µM | [3] 45 µM | [4] 77.3 µM | [6] 102 µM | [7] 38.6 µM | [8] 20 µM | [9] 72 µM | [17] 57.5 µM | [10] 34.1 µM | [12] 41.2 µM | [13] 53.2 µM | [14] 25 µM | [15] 96.9 µM

CC(=O)OC[C@H]1O[C@@](COC(C)=O)(O[C@H]2O[C@H](COC(C)=O)[C@@H](OC(C)=O)[C@H](OC(C)=O)[C@H]2OC(C)=O)[C@@H](OC(C)=O)[C@@H]1OC(C)=O
not listed: [16] | [17] | [18]
inactive: all other assays above

CC/C(=C\C(=N/O)C(N)=O)C(C)[N+](=O)[O-] (configuration not stated)
not listed: [19]
inactive: all other assays above

Fc1ccccc1[C@@H](F)COC1CCC(Nc2ncnc3[nH]ncc23)CC1 (some centres not stated)
active: [1] 62.3 µM | [3] 52.4 µM | [8] 50.1 µM | [9] 59 µM | [17] 51.3 µM | [10] 60 µM | [11] 81.2 µM | [12] 74.9 µM | [14] 55.6 µM
inactive: [2] | [4] | [5] | [6] | [7] | [16] | [13] | [15]

O=C1CCCCCN1
not listed: [17] | [18]
inactive: all other assays above
